Laboratory results published in PubChem BioAssay.
Calls of active or inactive are those of the source.

How the values were obtained:
[1] = tested on: Human papillomavirus type 1a protein E7 (residues 44-93); assay: small molecules binding HPV E7 44-93 – biochemical, small-molecule microarray, residues 44-93, 635 nm fluorescence, primary screen (AID 1108); details: fluorescence 635 nm, higher = more signal;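 also: E7 fragment applied at 1 µg/mL in TBST for 1 h at 4 C; score combines spot fluorescence with its signal to noise ratio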
[2] = hepatitis C replication reporter changes, two-sided – Huh7 cells, luciferase reporter, HCV replication inhibitor project, primary screen (AID 1109); details: Huh7 HCV replicon luciferase reporter, 48 h; higher = more signal;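 also: huh7 hepatoma cells harbouring a luciferase neomycin HCV replicon reporter; luciferase luminescence as measure of HCV replicon replication; test concentration not given here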
[3] = molecular target: Left-right determination factor 2 (Homo sapiens) (UniProt O00292); assay: small molecules binding LEFTY2 protein – biochemical, small-molecule microarray, 635 nm fluorescence scan, primary screen (AID 1110); details: higher = more signal
Chain of Left-right determination factor 2 (Homo sapiens) (O00292 whole entry, looked up): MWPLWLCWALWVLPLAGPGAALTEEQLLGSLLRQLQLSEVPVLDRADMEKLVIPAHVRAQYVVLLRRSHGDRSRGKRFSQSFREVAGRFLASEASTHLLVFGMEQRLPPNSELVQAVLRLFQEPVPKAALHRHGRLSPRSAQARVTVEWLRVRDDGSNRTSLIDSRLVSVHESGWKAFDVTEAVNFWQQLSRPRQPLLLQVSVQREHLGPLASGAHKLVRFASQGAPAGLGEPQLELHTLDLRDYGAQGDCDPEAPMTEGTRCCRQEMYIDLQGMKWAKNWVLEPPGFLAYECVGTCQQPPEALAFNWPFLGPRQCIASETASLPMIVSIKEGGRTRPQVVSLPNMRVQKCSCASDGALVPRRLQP

[4] = molecular target: Calmodulin-1 (Homo sapiens) (UniProt P0DP23); assay: small molecules binding calmodulin-1 with EGTA – biochemical, small-molecule microarray, Cy5-labelled CALM1, profiling panel (AID 1111); details: Cy5-CALM1 binding fluorescence, higher = more signal;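 also: labelled calmodulin applied in Tris saline Tween buffer holding calcium plus EGTA and DTT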
[5] = molecular target: Calmodulin-1 (Homo sapiens) (UniProt P0DP23); assay: small molecules binding Ca-loaded calmodulin-1 – biochemical, small-molecule microarray, Cy5-labelled CALM1, plus calcium, artefact control for SMM control-protein annotation, profiling panel (AID 1112); details: Cy5-CALM1 binding fluorescence, higher = more signal;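 also: score merges spot fluorescence with signal to noise from triplicate slides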
[6] = probe aWnt5a binding to arrayed compounds – biochemical, biotinylated probe, 635/667 nm fluorescence, primary screen (AID 1113); details: small-molecule microarray, higher = more signal;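 also: score merges 667 nm fluorescence intensity with signal-to-noise per printed feature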
[7] = probe aShh binding to arrayed compounds – biochemical, biotinylated probe, 635/667 nm fluorescence, primary screen (AID 1114); details: small-molecule microarray, higher = more signal;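 also: probe is biotin-labelled aShh protein from a stem cell growth factor screen; measures binding of labelled protein to compounds printed on the slide; score merges feature fluorescence at 667 nm with signal-to-noise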
[8] = probe aNog binding to arrayed compounds – biochemical, biotinylated probe, 635/667 nm fluorescence, primary screen (AID 1115); details: small-molecule microarray, higher = more signal;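 also: probe is biotinylated aNog protein used at 0.15 µg/mL for 1 h at 4 C; z-score combines 667 nm fluorescence of each spot with its signal to noise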
[9] = molecular target: Torsin-1A-interacting protein 1 (Homo sapiens) (UniProt Q5JTV8); assay: compound microarray binding of lysate hLAP1 – cell lysate, small-molecule microarray, COS7 lysate, 635/667 nm fluorescence, primary screen (AID 1116); details: 635 nm fluorescence, higher = more signal
Chain of Torsin-1A-interacting protein 1 (Homo sapiens) (Q5JTV8 whole entry, looked up): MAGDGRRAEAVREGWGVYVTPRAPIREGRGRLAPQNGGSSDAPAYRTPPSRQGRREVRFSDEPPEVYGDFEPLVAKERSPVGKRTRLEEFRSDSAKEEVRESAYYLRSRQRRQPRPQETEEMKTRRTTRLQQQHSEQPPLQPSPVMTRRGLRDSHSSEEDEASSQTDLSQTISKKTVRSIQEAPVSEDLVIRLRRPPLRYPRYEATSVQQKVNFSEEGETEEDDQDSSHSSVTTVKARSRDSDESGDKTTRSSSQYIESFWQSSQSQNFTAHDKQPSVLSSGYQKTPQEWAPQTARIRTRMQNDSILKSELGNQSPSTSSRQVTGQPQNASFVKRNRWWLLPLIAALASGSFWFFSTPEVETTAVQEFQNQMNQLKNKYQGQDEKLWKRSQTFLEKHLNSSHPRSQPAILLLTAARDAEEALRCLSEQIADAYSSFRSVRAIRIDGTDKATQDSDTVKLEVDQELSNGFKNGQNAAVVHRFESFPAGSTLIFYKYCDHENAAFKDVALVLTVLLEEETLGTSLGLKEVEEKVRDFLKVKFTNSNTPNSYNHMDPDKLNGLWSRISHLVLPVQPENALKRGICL

[10] = molecular target: Alpha-bungarotoxin (Bungarus multicinctus) (UniProt P60615); assay: compounds binding labelled alpha-BTX control protein – biochemical, small-molecule microarray, Alexa647 label, 635/667 nm fluorescence, artefact control for SMM control protein annotation, profiling panel (AID 1117); details: alpha-BTX-A647 binding fluorescence, higher = more signal
Chain of Alpha-bungarotoxin (Bungarus multicinctus) (P60615 whole entry, looked up): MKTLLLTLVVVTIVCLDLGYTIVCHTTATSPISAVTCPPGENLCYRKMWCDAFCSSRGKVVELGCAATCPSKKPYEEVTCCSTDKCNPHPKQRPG

Albumin (Bos taurus) = Albumin (Bos taurus) (UniProt P02769); assay: compounds binding labelled BSA control protein – biochemical, small-molecule microarray, Alexa647 label, 635/667 nm fluorescence, artefact control for SMM control protein annotation, profiling panel (AID 1118); details: BSA-A647 binding, fluorescence 635 nm, higher = more signal;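 also: score merges 667 nm emission intensity and signal-to-noise per printed compound spot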
Chain of Albumin (Bos taurus) (P02769 whole entry, looked up): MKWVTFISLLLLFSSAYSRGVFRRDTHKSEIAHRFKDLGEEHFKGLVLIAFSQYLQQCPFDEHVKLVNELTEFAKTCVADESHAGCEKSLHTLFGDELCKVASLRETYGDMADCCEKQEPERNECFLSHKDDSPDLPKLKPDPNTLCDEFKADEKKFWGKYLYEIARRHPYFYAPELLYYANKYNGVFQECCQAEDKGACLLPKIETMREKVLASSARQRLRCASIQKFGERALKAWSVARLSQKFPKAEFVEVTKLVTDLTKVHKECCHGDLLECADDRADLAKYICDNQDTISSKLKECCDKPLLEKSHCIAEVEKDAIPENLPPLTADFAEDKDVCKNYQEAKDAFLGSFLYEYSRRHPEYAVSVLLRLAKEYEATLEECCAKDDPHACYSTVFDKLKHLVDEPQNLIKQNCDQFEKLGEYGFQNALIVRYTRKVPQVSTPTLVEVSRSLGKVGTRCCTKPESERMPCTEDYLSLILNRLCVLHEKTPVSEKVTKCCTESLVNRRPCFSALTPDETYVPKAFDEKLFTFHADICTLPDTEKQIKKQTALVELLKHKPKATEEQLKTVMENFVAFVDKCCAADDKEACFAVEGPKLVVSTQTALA

[11] = probe aXIP binding to arrayed compounds – biochemical, NeuroSMM set, 635/667 nm fluorescence, primary screen (AID 1119); details: small-molecule microarray, higher = more signal, called active from +8 up or from −8 down;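 also: probe is the protein aXip251-270 applied at 1 µg/mL to compound-printed slides; binding of probe to printed compounds measured as 667 nm fluorescence plus signal to noise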
[12] = probe aNOTCH3 binding on compound microarray – biochemical, small-molecule microarray, 635/667 nm fluorescence, primary screen (AID 1120); details: higher = more signal;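 also: probe is a biotin-tagged antibody raised against NOTCH3 rather than NOTCH3 protein; score merges spot fluorescence near 667 nm with spot signal to noise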
[13] = probe aNOTCH2 binding on compound microarray – biochemical, small-molecule microarray, 635/667 nm fluorescence, primary screen (AID 1121); details: higher = more signal;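 also: score merges feature fluorescence read at 667 nm with its signal to noise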
[14] = molecular target: Carbonic anhydrase 2 (Homo sapiens) (UniProt P00918); assay: compounds binding carbonic anhydrase 2 – biochemical, small-molecule microarray, Alexa647-labelled CAII, profiling panel (AID 1122); details: CAII-A647 binding fluorescence, higher = more signal
[15] = COS7 lysate on small-molecule microarray, probe aHis, 635 nm (AID 1123); details: COS7 cell lysate, fluorescence, higher = more signal;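 also: z-score combines 667nm fluorescence intensity with signal-to-noise per printed compound spot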
[16] = probe aLAP1 signal on lysate-treated microarray – cell lysate, small-molecule microarray, COS7 lysate, primary screen (AID 1124); details: probe aLAP1, fluorescence, higher = more signal;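 also: lysate comes from COS7 cells expressing LAP1 and is applied at 0.3 µg/mL; score merges spot fluorescence near 667 nm with signal-to-noise over triplicate slides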
Sam68 (KHDRBS1) = assay: compounds binding KHDRBS1 protein – biochemical, small-molecule microarray, 635 nm fluorescence, primary screen (AID 1125); details: higher = more signal;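 also: score merges 667 nm channel intensity with signal to noise over triplicate slides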
[17] = tested on: Chordin-like protein 2 (CHRDL2); assay: compounds binding chordin-like 2 – biochemical, small-molecule microarray, 635 nm fluorescence, primary screen (AID 1126); details: fluorescence 635 nm, higher = more signal;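 also: printed compound slides probed with Chrdl2 protein at 4 µg/mL for 1 h at 4 C; score merges 667 nm emission intensity with signal to noise over three replicate slides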
[18] = molecular target: Concanavalin-A (Canavalia ensiformis) (UniProt P02866); assay: compounds binding concanavalin A lectin – biochemical, small-molecule microarray, Alexa647 label, 635 nm, artefact control for SMM control protein annotation, primary screen (AID 1127); details: ConA-A647 binding fluorescence, higher = more signal;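 also: z combines 667 nm emission intensity with signal-to-noise across three replicate slides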
Chain of Concanavalin-A (Canavalia ensiformis) (P02866 whole entry, looked up): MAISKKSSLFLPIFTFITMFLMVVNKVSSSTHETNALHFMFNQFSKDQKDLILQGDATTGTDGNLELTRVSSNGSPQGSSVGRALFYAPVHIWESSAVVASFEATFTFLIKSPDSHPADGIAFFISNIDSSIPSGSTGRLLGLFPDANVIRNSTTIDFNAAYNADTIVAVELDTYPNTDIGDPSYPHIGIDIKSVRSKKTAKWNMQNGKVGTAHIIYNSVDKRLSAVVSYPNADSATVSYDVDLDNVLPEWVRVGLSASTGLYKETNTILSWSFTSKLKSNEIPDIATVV

Structure (SMILES)	composite z-score [1]	z-score [2]	composite z-score [3]	composite z-score [4]	composite z-score [5]	composite z-score [6]	composite z-score [7]	composite z-score [8]	composite z-score [9]	composite z-score [10]	composite z-score (Albumin (Bos taurus))	composite Z-score [11]	composite z-score [12]	composite z-score [13]	composite z-score [14]	composite z-score [15]	composite z-score [16]	composite z-score (Sam68 (KHDRBS1))	composite z-score [17]	composite z-score [18]
CC(C)(C)OC(=O)COc1cccc(C(=O)CCN2CCOCC2)c1	0.219	-1.7	0.0527	-0.501	-0.841	-0.192	-0.193	-0.419	-0.0786	-0.204	0.217	0.784 (inactive)	-0.0119	-0.074	-0.382	0.258	-0.281	0.656	0.309	-0.244
NC(=O)[C@@]1(Cc2ccccc2)COC(c2ccc(OCCCO)cc2)=N1	0.404	1.84	-0.263	0.435	1.2	-0.0179	0.46	0.959	0.381	-0.0002	0.456	0.08 (inactive)	-0.0647	0.513	0.815	2.91	-0.238	-0.442	-0.165	-0.978
CCCC[C@@H](O)C1=C(COc2ccccc2)C[C@H]2C(=O)N(Cc3ccccc3)C(=O)[C@H]2[C@H]1CO	0.207	-2.3	0.321	0.422	-0.451	-0.161	-0.214	-0.213	0.176	1.29	0.0031	-0.861 (inactive)	-0.287	-0.0795	0.099	0.523	-0.523	0.426	0.228	0.395
COCCOC(=O)N1C(=O)[C@@]2(c3cc(C#CCC(C(=O)OC)C(=O)OC)ccc31)[C@H](c1ccc(OCCO)cc1)N1[C@H](c3ccccc3)[C@H](c3ccccc3)OC(=O)[C@H]1[C@@H]2C(=O)N1CCc2cc(OC)c(OC)cc2C1	1.42	-0.919	0.52	1.01	0.182	-0.072	0.123	0.353	1.05	1.68	0.688	-0.388 (inactive)	0.0351	-0.106	0.256	1.48	-0.0051	1.06	0.378	1.11
C=CCC(OC(C)=O)[C@@H]1[C@@H](N(Cc2cc3ccccc3o2)C(=O)Cc2ccc(F)cc2)c2cc(OCCCO)ccc2N1C(=O)Cc1ccc2ccccc2c1 (stereo not given in full)	-0.266	0.185	-0.537	0.0637	0.34	-0.147	0.0639	-0.136	0.0568	0.317	0.533	0.242 (inactive)	-0.0311	-0.104	-0.208	0.615	-0.0657	-0.39	-0.21	0.296
